PubChem BioAssay AID1159580 (chemical genetic matrix, 2015)
Where “and” joins values, the source holds several entries; their conditions need not be identical. Equal entries are not always repeated. Hit rate of the full screen: of about 5,500 compounds, about 2,000 (36%) were called active. Inconclusive results (about 18%) are left out. No stated cut-off is given here; in the data, active means normalized growth mostly below about 0.91 (no sharp cut-off); inconclusive means no clear call, values can overlap the other calls; inactive means mostly above about 0.92. This is one part of the list.

Assay: chemical genetic growth profiling, strain panel (AID 1159580);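 further: tested at 20 µM; growth read once vehicle control cultures reached saturation at 30 °C; 1 = growth at the plate median or of vehicle wells; lower values mean less growth of the strain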
Conditions: S. cerevisiae deletion strains, growth OD

Measured: normalized growth

CN(C)CC[C@H](c1ccc(Cl)cc1)c1ccccn1
inactive: locus YAL013W, strain DEP1, hits give low values 0.997 | locus YAL021C, strain ccr4, hits give low values 0.99 | locus YAL026C, strain drs2, hits give low values 1.01 | locus YAL030W, strain snc1, hits give low values 1 | locus YBL061C, strain skt5, hits give low values 1.01 | locus YBR009C, strain hhf1, hits give low values 1.01 | locus YBR021W, strain FUR4, hits give low values 0.995 | locus YBR023C, strain chs3, hits give low values 0.996 | locus YBR171W, strain sec66, hits give low values 0.998 | locus YBR229C, strain ROT2, hits give low values 1 | locus YBR231C, strain swc5, hits give low values 0.989 | locus YBR279W, strain paf1, hits give low values 1.01 | locus YCL011C, strain gbp2, hits give low values 0.993 | locus YCL016C, strain dcc1, hits give low values 1.02 | locus YCL029C, strain bik1, hits give low values 1 | locus YCL061C, strain MRC1, hits give low values 1 | locus YCL069W, strain vba3, hits give low values 1 | locus YCR088W, strain abp1, hits give low values 0.989 | locus YDL005C, strain med2, hits give low values 0.992 | locus YDL035C, strain GPR1, hits give low values 1.02 | locus YDL040C, strain nat1, hits give low values 1.01 | locus YDL074C, strain BRE1, hits give low values 1.01 | locus YDL101C, strain DUN1, hits give low values 0.998 | locus YDL134C, strain PPH21, hits give low values 0.996 | locus YDL185W, strain tfp1, hits give low values 0.985 | locus YDL192W, strain arf1, hits give low values 1 | locus YDR001C, strain nth1, hits give low values 0.999 | locus YDR069C, strain doa4, hits give low values 1.01 | locus YDR101C, strain arx1, hits give low values 0.998 | locus YDR137W, strain rgp1, hits give low values 1.03 | locus YDR150W, strain NUM1, hits give low values 1.01 | locus YDR159W, strain sac3, hits give low values 1 | locus YDR162C, strain NBP2, hits give low values 1.01 | locus YDR195W, strain ref2 1.01 | locus YDR297W, strain sur2, hits give low values 1.01 | locus YDR318W, strain mcm21, hits give low values 0.985 | locus YDR334W, strain swr1, hits give low values 1 | locus YDR335W, strain msn5, hits give low values 1 | locus YDR388W, hits give low values 0.991 | locus YDR392W, strain spt3, hits give low values 1.01 | locus YDR502C, strain sam2, hits give low values 1.01 | locus YEL003W, strain gim4, hits give low values 1.01 | locus YEL037C, strain rad23, hits give low values 0.992 | locus YEL061C, strain CIN8 (second series), hits give low values 1 | locus YEL061C, strain CIN8, hits give low values 1 | locus YER015W, strain faa2, hits give low values 1.01 | locus YER016W, strain bim1, hits give low values 0.99 | locus YER110C, hits give low values 0.98 | locus YER111C, strain swi4, hits give low values 0.994 | locus YER155C, strain BEM2 (second series), hits give low values 1.01 | locus YER155C, strain BEM2, hits give low values 1 | locus YER167W, strain BCK2, hits give low values 1.01 | locus YFR010W, strain ubp6, hits give low values 0.991 | locus YGL078C, strain dbp3, hits give low values 1 | locus YGL086W, strain mad1, hits give low values 1.01 | locus YGL167C, strain pmr1, hits give low values 0.985 | locus YGL173C, strain kem1, hits give low values 0.998 | locus YGL227W, strain vid30, hits give low values 1.01 | locus YGL240W, strain doc1, hits give low values 1.01 | locus YGL248W, strain PDE1, hits give low values 0.997 | locus YGL253W, strain hxk2, hits give low values 1.01 | locus YGR078C, strain PAC10, hits give low values 1.01 | locus YGR135W, strain pre9, hits give low values 1 | locus YGR229C, strain SMI1, hits give low values 1.01 | locus YGR252W, strain gcn5, hits give low values 0.959 | locus YHR013C, strain ard1, hits give low values 1.01 | locus YHR027C, strain rpn1, hits give low values 0.998 | locus YHR030C, strain SLT2, hits give low values 1 and 0.993 | locus YHR079C, strain IRE1 (second series), hits give low values 0.993 | locus YHR079C, strain IRE1, hits give low values 1 | locus YHR094C, strain hxt1, hits give low values 0.99 | locus YHR129C, strain ARP1, hits give low values 0.999 | locus YHR142W, strain chs7, hits give low values 1.02 | locus YHR200W, strain rpn10, hits give low values 0.992 | locus YIL066C, strain RNR3, hits give low values 1.01 | locus YIL073C, strain SPO22, hits give low values 0.992 | locus YIL125W, strain kgd1, hits give low values 0.999 | locus YIR030C, strain dcg1, hits give low values 0.991 | locus YJL092W, strain hpr5, hits give low values 1.01 | locus YJL095W, strain BCK1 (second series), hits give low values 0.997 | locus YJL095W, strain BCK1, hits give low values 1 | locus YJL115W, strain asf1, hits give low values 1.01 | locus YJL129C, strain trk1, hits give low values 1.01 | locus YJL134W, strain LCB3, hits give low values 1.01 | locus YJL154C, strain vps35, hits give low values 1.01 | locus YJL164C, strain tpk1, hits give low values 0.992 | locus YJL166W, strain qcr8, hits give low values 0.985 | locus YJL168C, strain set2, hits give low values 0.993 | locus YJL187C, strain SWE1 (second series), hits give low values 1.01 | locus YJL187C, strain SWE1, hits give low values 1.01 | locus YJR043C, strain POL32, hits give low values 0.984 | locus YJR066W, strain TOR1, hits give low values 0.993
